Screens as filed in PubChem BioAssay.
Shown are actives, neighbours in structure and some others; about 9.3% of the full set was active somewhere.
Vaccinia mCherry: vaccinia inhibition (mCherry reporter) | Vaccinia virus mCherry reporter infection, fluorescence | Potency, µM (top dose mostly 36.5 µM), without a hit: top-dose activity change, negative = inhibition, actives largely listed as inhibitors | hit rate 0.63% among 310,000; calls by dose curve; tested in A549 cells; further: potency means the concentration at half of the fitted maximal effect; nearly all actives have a fitted effect of over 35% in size
HCMV antiviral: human cytomegalovirus inhibition. HFF cells, HCMV-luciferase reporter, 72 h; stronger effect = lower value. activity change, negative = inhibition, % at 57.5 µM. hit rate 4.5% among 410,000; in the data active means activity change below about -60%; inconclusive means no clear call, values can overlap the other calls; inactive means above about -39%
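Inhibition of viral replication was scored as loss of reporter luminescence in HFFs infected with HCMV-luciferase (MOI 1 PFU/cell) for 72 h; compounds tested at 2 doses, normalized to buffer and Salinomycin controls.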
VACV Venus inh: vaccinia inhibition (Venus reporter) | Vaccinia virus Venus reporter expression, fluorescence | hit rate 0.46% among 330,000 | AID 720580 | Potency, µM (series often up to 36.5 µM), inactives show at the top dose activity change, negative = inhibition, hits mostly inhibitors; calls by dose curve; tested in A549 cells; further: potency means the concentration at half of the fitted maximal effect; nearly all actives have a fitted effect of over 30% in size
HCV inh: HCV inhibition; Huh7.5.1 HCVcc-Cre infection, luciferase reporter, 44 h; Potency, µM (top dose mostly 41.8 µM), for the others: top-dose activity change, negative = inhibition, most hits filed as inhibitors; hit rate 3.4% among 340,000; further: potency means the concentration at half of the fitted maximal effect
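Cells seeded at 1,000/well and cultured 4 h, then compounds added followed by HCVcc-Cre virus (~0.5 moi). After 44 h further culture, luciferase substrate was added, plates held 15 min at room temperature, and luminescence read for 15 sec.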
FMDV inh: blocks foot and mouth disease virus; FMDV antiviral cell-based qHTS; Potency, µM (top dose mostly 57.9 µM), for the others: at the highest dose activity change, negative = inhibition, most hits filed as inhibitors; hit rate 1.2% among 410,000; calls by dose curve; tested in HEK293T cells; further: read-out not given here; potency means the concentration at half of the fitted maximal effect; nearly all actives have a fitted effect of over 45% in size
Sm TGR inh: inhibitors of Schistosoma mansoni thioredoxin glutathione reductase | Q962Y6 | Potency, µM (top dose mostly 114 µM), for inactives: top-dose activity change, negative = inhibition, actives largely listed as inhibitors | purified TGR, DTNB reduction, TNB absorbance 405 nm | AID 485364 | hit rate 3% among 360,000; further: potency means the concentration at half of the fitted maximal effect; nearly all actives have a fitted effect of over 60% in size
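Kinetic colorimetric format: TGR-catalysed, NADPH-driven DTNB reduction monitored via TNB absorbance. Enzyme dispensed at 20 nM; compound exposure 15 min at room temperature before reaction start.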
An asterisk follows results filed as active; i = inactive; ? = inconclusive; nt = not tested or not shown; [ ] = remark or other dose. Unless noted, the call rests on the fitted dose curve; in most records, active means well fitted curve in the direction sought with a large enough effect; inconclusive means small, poorly fitted or top-dose-only effect, or another doubt; inactive means no such curve, though single readings can be large; an effect the other way counts as inactive or inconclusive. On the % scale 0 is the no-effect control and ±100 the full control effect.

SMILES	Vaccinia mCherry	HCMV antiviral	VACV Venus inh	HCV inh	FMDV inh	Sm TGR inh
O=C(Nc1ccccc1O)c1cccc(S(=O)(=O)N2CCOCC2)c1	-21%	5	-4%	-3%	14%	14%
O=C(Cn1cnc2cc([N+](=O)[O-])ccc2c1=O)NCCc1ccc(Cl)cc1	-6%	21	-1%	14µM*	-5%	nt
Nc1c(-c2ccccc2)c(CSc2nc3ccccc3[nH]2)nn1-c1ccc(Cl)cc1	-23%	-39	?	11µM*	0%	-12%
CCOc1ccc(CCN2C(=S)N([C@@H](Cc3ccc(O)cc3)CN3CCC[C@@H]3CN3C(=S)NC[C@@H]3CC(C)C)C[C@@H]2Cc2ccc(O)cc2)cc1	?	-63*	?	nt	-4%	nt
O=C(OCc1ccccc1)N(CCCCN(CCCNCc1ccccc1)C(=O)OCc1ccccc1)CCCNCc1ccccc1	?	-97*	?	10µM*	?	nt
COc1ccc(C(C)=O)cc1CN1C(=O)C(Cc2ccccc2)ON=C1c1ncccc1C (stereo not given)	13%	-40	-6%	nt	-7%	nt
Cc1[nH]c2ccccc2c1SCC(=O)N1CCN(c2ccccc2)CC1	4%	-5	2%	15%	-11%	4%
CC1CN(S(=O)(=O)c2cc(C(=O)NCc3ccncc3)ccc2Cl)CC(C)O1 (stereo not given)	nt	-19	nt	15%	2%	-3%
FC(F)(F)c1cc(-c2ccco2)nc(NCc2cccs2)n1	nt	46	nt	-29%	-20%	20µM*
COc1cc(C(=O)OCC(=O)NC2CCCCCC2)ccc1OCC(C)C	nt	9	nt	11%	?	4%
COCCNCC(=O)Nc1ccc(C)c(S(=O)(=O)N2CCCCC2)c1	-6%	-5	-9%	4%	2%	6%
O=C(Nc1ccc(C#Cc2ccccc2)cc1)C1CC1	nt	-64*	nt	?	47%	-3%
COc1ccc(Cl)cc1NC(=O)C1CC(c2ccccc2Cl)=NO1 (stereo not given)	-5%	-15	?	nt	-25%	nt
C/C(=N\NC(=O)c1cc(-c2ccco2)nc2ccccc12)c1cccnc1	nt	7	nt	-2%	-9%	10µM*
CC(C)(C)c1ccc(C(=O)O/N=C(\N)c2ccccn2)cc1	i	-99*	-13%	?	0.1µM*	-5%
Cc1ccc(C)c(-c2cc(C(=O)Nc3sc(C)c(C)c3C(N)=O)c3ccccc3n2)c1	nt	-33	nt	11µM*	22µM*	12%
CC1=CC(=O)C=C(C)C1=NOS(=O)(=O)c1ccccc1	-26%	-97*	-21%	?	14µM*	4µM*
CNC(=O)/C(=C\c1ccco1)NC(=O)c1ccco1	-11%	-7	-8%	17%	3%	?
Cc1ccc(NC(=O)COC(=O)C(NS(=O)(=O)c2ccc(Cl)cc2)C(C)O)c(Br)c1 (stereo not given)	-5%	-1	5%	-10%	4%	-16%
CCOC(=O)C1=C(CN2CCSCC2)NC(=O)NC1c1ccc2c(c1)OCO2 (stereo not given)	0%	-29	8%	18%	-21%	4%
O=C(Cn1cc(C(F)(F)F)ccc1=O)N/N=C/c1ccccc1O	16µM*	-21	-25%	?	2%	6%
CC1CCc2nc(N)c(C#N)c(-c3cccnc3)c2C1 (stereo not given)	i	-66*	-8%	?	?	-12%
CCOc1cc(NCc2ccccc2)c2ncn(C(C)C)c2c1	?	11	?	2.5µM*	0%	nt
Cc1ccc(CNC(=O)c2ccc3c(c2)N(Cc2ccccc2Cl)C(=O)CS3)cc1	-13%	-38	-10%	nt	-28%	6%
Cc1ccc(NC(=O)C2CCN(S(=O)(=O)c3cccc4nsnc34)CC2)cc1	-20%	-25	-13%	nt	-29%	-5%
COC(=O)c1cc2ccsc2n1CC(=O)Nc1ccc(N(C)C)cc1	i	-23	-5%	?	nt	5%
CCOc1ccc(C2c3c(-c4cc(C)ccc4O)n[nH]c3C(=O)N2Cc2cccnc2)cc1OCC (stereo not given)	-8%	-10	-1%	nt	-18%	6%
O=C(Nc1cccc(F)c1)C1CCCN(S(=O)(=O)c2cnc[nH]2)C1 (stereo not given)	nt	-62*	nt	19%	-21%	2%
CCCCC1CCC(C(=O)N(CCC(C)C)c2c(N)n(CCCC)c(=O)[nH]c2=O)CC1 (stereo not given)	16µM*	-26	11µM*	nt	-20%	nt
O=C(/C=C/c1ccc(F)cc1)NC(=S)N1CCCCC1c1cccnc1 (stereo not given)	?	-11	-5%	-6%	14%	-3%
